This passage reports Potency results from PubChem BioAssay (NCATS).

Inconclusive results are not listed. A call without a number means that no potency is given here. Active and inactive are the calls of the source. The call rests on the fitted dose curve; in most records, active means well fitted inhibition curve with a large enough effect; inconclusive means small, poorly fitted or top-dose-only effect; inactive means no such curve, though single readings can be large or run the other way.

The target in one experiment is Furin (Homo sapiens) (UniProt P09958). Description: Furin counterscreen qHTS for Zika virus inhibitors (AID 1347149). Further: nearly all actives have a fitted effect of over 70% in size. Further: potency means the concentration at half of the fitted maximal effect. The essentials:
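Fluorogenic cleavage of BOC-RVRR-AMC (2 microM final, Km ~15 µM) was monitored (ex 340, em 450 nm) at 37C after 15 min RT preincubation of 5 nM furin with compounds in HEPES pH 7.0 buffer with CaCl2 and Triton X-100. Percent inhibition was fitted to a 4-parameter Hill curve.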
(A counterscreen serves to expose hits that act by an unwanted route or on another target.)

Experiment [1] has as its target N-terminal Xaa-Pro-Lys N-methyltransferase 1 (Homo sapiens) (UniProt Q9BV86). Description: qHTS Assay for Inhibitors of N-terminal methyltransferase 1 (NTMT1): LOPAC validation of the NTMT1 SAHH-coupled ThioGlo3 Assay (AID 1347143).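 Further: SAH from peptide methylation measured as thiol fluorescence via SAHH coupling and ThioGlo3; nearly all actives have a fitted effect of over 70% in size.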 The procedure, abridged:
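Inhibition of NTMT1 methylation of peptide SPKRIA is followed by converting SAH with SAHH and labelling the released thiol with ThioGlo3. Plates are read at 340/450nm before and 30 min after reagent addition, both at room temperature.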

In experiment [2] the test system is Zika virus NS2B-NS3 protease (unlinked). Description: Optimization of GU AMC qHTS for Zika virus inhibitors: Unlinked NS2B-NS3 protease assay (AID 1347151). Further: series mostly up to about 52 µM; nearly all actives have a fitted effect of over 80% in size. The essentials:
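Fluorescence read-out (340 nm ex / 450 nm em) of AMC peptide cleavage, taken immediately and after 15 min at room temperature (~20% conversion). Enzyme was the unlinked NS2B–NS3 complex at 25 nM in Tris pH 8.0 buffer.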

Sequence of N-terminal Xaa-Pro-Lys N-methyltransferase 1 (Homo sapiens) (Q9BV86 whole entry, looked up): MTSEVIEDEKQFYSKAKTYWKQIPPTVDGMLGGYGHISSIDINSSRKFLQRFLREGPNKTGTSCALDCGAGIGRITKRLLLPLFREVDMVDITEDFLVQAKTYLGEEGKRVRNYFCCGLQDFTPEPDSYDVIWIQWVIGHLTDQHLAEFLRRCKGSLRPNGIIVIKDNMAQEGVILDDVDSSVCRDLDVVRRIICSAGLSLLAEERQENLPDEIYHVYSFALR
Sequence of Furin (Homo sapiens) (P09958 whole entry, looked up): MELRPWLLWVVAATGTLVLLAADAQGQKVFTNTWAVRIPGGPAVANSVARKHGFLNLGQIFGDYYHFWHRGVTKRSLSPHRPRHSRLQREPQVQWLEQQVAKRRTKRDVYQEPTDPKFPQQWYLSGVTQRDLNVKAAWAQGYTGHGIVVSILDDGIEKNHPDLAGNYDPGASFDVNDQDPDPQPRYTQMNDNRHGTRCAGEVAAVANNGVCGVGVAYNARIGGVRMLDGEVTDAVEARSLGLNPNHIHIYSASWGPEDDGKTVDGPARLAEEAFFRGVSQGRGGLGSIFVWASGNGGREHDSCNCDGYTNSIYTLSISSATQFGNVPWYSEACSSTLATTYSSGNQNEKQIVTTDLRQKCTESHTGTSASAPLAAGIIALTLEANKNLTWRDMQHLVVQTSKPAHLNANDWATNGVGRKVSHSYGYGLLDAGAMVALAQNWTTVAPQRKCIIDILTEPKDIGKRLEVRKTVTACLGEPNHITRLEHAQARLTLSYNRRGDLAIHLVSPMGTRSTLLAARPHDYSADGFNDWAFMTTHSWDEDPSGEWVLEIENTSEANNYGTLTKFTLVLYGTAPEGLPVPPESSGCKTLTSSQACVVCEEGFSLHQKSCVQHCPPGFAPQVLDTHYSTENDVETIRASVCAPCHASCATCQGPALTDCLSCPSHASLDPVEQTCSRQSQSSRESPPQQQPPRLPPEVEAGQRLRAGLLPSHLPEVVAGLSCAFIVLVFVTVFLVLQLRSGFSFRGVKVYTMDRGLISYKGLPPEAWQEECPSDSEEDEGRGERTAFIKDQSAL

Take `COC(=O)[C@H]1[C@H]2C[C@@H]3c4[nH]c5cc(OC)ccc5c4CCN3C[C@H]2C[C@@H](OC(=O)c2cc(OC)c(OC)c(OC)c2)[C@@H]1OC`: the Potency with Furin (Homo sapiens) is 27.1 µM (active).
Still for that read-out and setting: for `CCOC(=O)c1cnc2c(cnn2CC)c1NN=C(C)C` the value was “inactive”.
Regarding `CC(=O)[C@@]1(O)CC[C@H]2[C@@H]3CCC4=CC(=O)CC[C@]4(C)[C@H]3CC[C@@]21C`, the Potency entry in experiment [1] and in experiment [2] was “inactive” each time.
Consider `Nc1ncn([C@@H]2O[C@H](CO)[C@@H](O)[C@H]2O)c(=O)n1`, for which the Potency result in experiment [1] and in experiment [2] was “inactive” in each case.
Consider `O=C(CCNNC(=O)c1ccncc1)NCc1ccccc1`, for which the Potency result in experiment [1] and in experiment [2] was “inactive” in each case.
In the case of `CCN(CC)CCNC(=O)c1cc(S(C)(=O)=O)ccc1OC`, the Potency result in experiment [1] and in experiment [2] was “inactive” in each case.
In the case of `COc1cc(Cc2cnc(N)nc2N)cc(OC)c1OC`, the Potency entry in experiment [1] and in experiment [2] was “inactive” in each case.
Take `CN(C)CC[C@@H](c1ccc(Br)cc1)c1ccccn1`: the Potency entry in experiment [1] and in experiment [2] was “inactive” each time.
In the case of `NS(=O)(=O)c1cc2c(cc1Cl)NC(C1CC3C=CC1C3)NS2(=O)=O` (stereo not given), the Potency result in experiment [1] and in experiment [2] was “inactive” throughout.
`CC(C(=O)O)c1ccc(CC2CCCC2=O)cc1` (stereo not given): the Potency entry in experiment [1] and in experiment [2] was “inactive” throughout.
In the case of `CC1=NS(=O)(=O)c2cc(Cl)ccc2N1`, the Potency entry in experiment [1] and in experiment [2] was “inactive” throughout.
Regarding `C[C@]12CCC(=O)C=C1CC[C@@H]1[C@@H]2CC[C@@]2(C)[C@H]1CC[C@]2(O)C(=O)CO`, the Potency result in experiment [1] and in experiment [2] was “inactive” in each case.
In the case of `O=C(CCCN1CCC(O)(c2cccc(C(F)(F)F)c2)CC1)c1ccc(F)cc1`, the Potency entry in experiment [1] and in experiment [2] was “inactive” each time.
In the case of `CCn1ccnc1CC1COc2ccccc2O1` (stereo not given), the Potency entry in experiment [1] and in experiment [2] was “inactive” throughout.
Regarding `CN(C)CC/C=C1\c2ccccc2COc2ccccc21`, the Potency entry in experiment [1] and in experiment [2] was “inactive” throughout.
Take `CC(C)(Oc1ccc(CCNC(=O)c2ccc(Cl)cc2)cc1)C(=O)O`: the Potency result in experiment [1] and in experiment [2] was “inactive” each time.
